Assay results published in PubChem BioAssay (NCI).
This is part of a sample that, as a whole, favours compounds with a hit. Of some 79,000 tested, about 15% had one in any assay. Rule as the data show it: active = growth inhibition above about 70%; inactive = the rest.

Legend:
[1] = NCI Yeast Anticancer Drug Screen. Data for the rad50 strain (AID 155);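 also: 0% = growth of vehicle-only cultures of the same strain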; details: S. cerevisiae rad50 strain growth inhibition; at 50.0 µM; active compounds read high
Procedure, shortened: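 A DNA repair-deficient yeast mutant serves as the test organism; compound-induced growth inhibition is calculated against vehicle-treated cells.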

[2] = NCI Yeast Anticancer Drug Screen. Data for the mec2-1 strain (AID 157); details: S. cerevisiae mec2-1 strain, at 50.0 µM, active compounds read high
Procedure, shortened: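 Yeast mec2-1 mutant treated with compound. Readout: growth inhibition vs vehicle controls.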

[3] = NCI Yeast Anticancer Drug Screen. Data for the sgs1 mgt1 strain (AID 161);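 also: 0% = growth of cultures given vehicle only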; details: S. cerevisiae sgs1 mgt1 strain, at 50.0 µM, active compounds read high
Procedure, shortened: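 Read-out: growth inhibition vs vehicle controls. Cells: mutant yeast strain deficient in DNA damage repair.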

[4] = NCI Yeast Anticancer Drug Screen. Data for the cln2 rad14 strain (AID 165);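 also: 0% = growth equal to vehicle treated cultures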; details: S. cerevisiae cln2 rad14 strain, at 50.0 µM, active compounds read high
Procedure, shortened: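 cln2 rad14 yeast strain; compound exposure; growth inhibition read vs vehicle controls.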

[5] = NCI Yeast Anticancer Drug Screen. Data for the bub3 strain (AID 167); details: S. cerevisiae bub3 mutant strain, at 50.0 µM, active compounds read high
Procedure, shortened: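 Inhibition values come from growth of compound-treated mutant yeast normalised to vehicle-treated controls.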

[6] = NCI Yeast Anticancer Drug Screen. Data for the mlh1 rad18 strain (AID 175); details: S. cerevisiae mlh1 rad18 strain growth inhibition; at 50.0 µM; active compounds read high
Procedure, shortened: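 Yeast w/ defined DNA-repair lesions; compound exposure; growth vs vehicle controls → % inhibition.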

Measured: growth inhibition

Nc1ccncc1CCc1ccccc1
inactive: [1] 5.5% | [2] -16.2% | [3] -2.05% | [4] 12.8% | [5] -18%

CC1(C)N=C(N)N=C(N)N1c1cccc(CO)c1
inactive: [1] 0.5% | [2] 9.5% | [3] 1.15% | [4] -2.45% | [5] 15.2%

CCCCS(=O)CC(CO)NC(=O)/C=C/c1c(C)[nH]c(=O)[nH]c1=O (configuration not stated)
inactive: [1] 12.9% | [2] 22.8% | [3] 12.8% | [4] 22.1% | [5] -3.25%

COc1cc(/C=C2/C(=O)N=C(NC(C)=O)N2C)ccc1OC(C)=O
inactive: [1] -35.9% | [2] -2.55% | [3] -14.7% | [4] 6.35% | [5] 5.55%

Cc1ccnc(NS(=O)(=O)c2ccc(N=Cc3ccccc3O)cc2)n1
inactive: [1] -28.4% | [2] -20.1% | [3] -13.9% | [4] -40.4% | [5] -36.2%

CCCc1cc(=O)oc2c3c(c4c(c12)OC(C)(C)C=C4)OC(C)[C@H](C)[C@@H]3O (some centres not stated)
inactive: [1] 14.4% | [2] 11.4% | [3] 32% | [4] 8.85% | [5] 19.8%

CCOC(=O)N1CCC2C(=C(C)C(C)C3=C2C(=O)c2ccccc2C3=O)C1 (configuration not stated)
inactive: [1] -11.5% | [2] -3.5% | [3] -8.9% | [4] 16.9% | [5] 62.4%

COc1ccc(C2=CSc3ccccc3N2)cc1
inactive: [1] 11.2% | [2] 15.8% | [3] 42.3% | [4] 6.1% | [5] 36.3%

CCOC(=O)C1C(c2ccc(Cl)cc2Cl)NC(c2ccc(C)cc2)C(C(=O)OC)S1(=O)=O (configuration not stated)
inactive: [1] 13% | [2] -9.8% | [3] -8.85% | [4] 27.3% | [5] -5.1%

CC(=O)N(c1ccccc1)c1cc(Cl)cc[n+]1[O-]
inactive: [1] 8.5% | [2] 3.5% | [3] 5.45% | [4] -3.7% | [5] 5.3%

COc1ccc(N=C(N)N=C(N)N)cc1
inactive: [1] -3.3% | [2] -2% | [3] -6.9% | [4] 8.2% | [5] -2.65%

COc1ccc(CCn2cnc3ccccc32)cc1
inactive: [1] -44.1% | [2] -34.6% | [3] -34.5% | [4] -4.05% | [5] -11.4%

CC(=O)CC(=O)Nc1ccccc1Cl
inactive: [1] 19.4% | [2] -4.6% | [3] 24.2% | [4] -5.75% | [5] -4.9%

CC1CNCC(C)N1C(=O)c1ccccc1 (configuration not stated)
inactive: [1] 3.85% | [2] 5.15% | [3] -7.7% | [4] 3.25% | [5] 1.5%

O=C1c2ccccc2C(=O)N1CCCO
inactive: [1] -4.55% | [2] -1.9% | [3] -15.4% | [4] -23.8% | [5] -17.7%

ClC1CC2CC1C1COCC21 (configuration not stated)
inactive: [1] 8.9% | [2] -5.35% | [3] -3.85% | [4] -16.2% | [5] -12.6%

CCCCC(CC)CSC[N+](C)(CC)CC (configuration not stated)
inactive: [1] 45% | [2] 24.8% | [3] 22.4% | [4] 1.5% | [5] 15.9%

CC(=O)Nc1ccc(S(=O)(=O)n2c(=O)oc3cc(Br)ccc32)cc1
inactive: [1] 7.4% | [2] 3.35% | [3] -7% | [4] 2.35% | [5] 0.05%

COC(=O)c1cc(OC)nc(Cl)n1
inactive: [1] 3.9% | [2] 13.2% | [3] 1.45% | [4] -37% | [5] -11.9%

Nc1nc(SCC(=O)O)[nH]c(=O)c1N
inactive: [1] -16.2% | [2] 30.1% | [3] -1.7% | [4] 6.25% | [5] -0.25%

CC1(c2ccccc2)CCCCC1OC(N)=O (configuration not stated)
inactive: [1] 4.3% | [2] -21.9% | [3] -13.9% | [4] 27.5% | [5] 7.2%

Cc1ccc(S(=O)(=O)NC(=O)C2S(=O)(=O)OCCOS2(=O)=O)cc1
inactive: [1] -2.75% | [2] 4.15% | [3] -7.1% | [4] -1.85% | [5] -11.3%

Nc1nc(C(=O)O)c([N+](=O)[O-])c(=O)[nH]1
inactive: [1] -31.6% | [2] -13.7% | [3] -14.4% | [4] -20.5% | [5] -6.9%

C=C(C)COc1ccc2c(c1)CCC1C2CCC2(C)C1CCC2(C)O (configuration not stated)
inactive: [1] 21% | [2] 0.45% | [3] 3.75% | [4] 17.6% | [5] -0.9%

COC1/C=C/OC2(C)Oc3c(C)c(O)c4c(O)c(c(/C=N/N5CC(C)N(C(=O)c6ccccc6)C(C)C5)c(O)c4c3C2=O)NC(=O)C(C)=C/C=C/C(C)C(O)C(C)C(O)C(C)C(OC(C)=O)C1C (configuration not stated)
inactive: [1] -5.8% | [2] -13.6% | [3] -23.8% | [4] 24.6% | [5] 25.2%

C[n+]1ccc(Nc2ccc(NC(=O)c3ccc(N)cc3)cc2)cc1
inactive: [1] 12.9% | [2] 20.4% | [3] 8.6% | [4] -5.05% | [5] 6.25%

O=C(O)COc1ccc(F)c(F)c1F
inactive: [1] -16.1% | [2] 4.5% | [3] 21.1% | [4] -9.6% | [5] -2.75%

CNc1ccc(C(=O)O)cc1C
inactive: [1] 1.25% | [2] 12.6% | [3] 9.8% | [4] -15.8% | [5] -56.4%

CCC1C(C#N)(C#N)C1(C#N)C#N
inactive: [1] -4.7% | [2] 21.8% | [3] 7.45% | [4] 0.35% | [5] 1.45%

O=C1CSC(c2ccc([N+](=O)[O-])cc2)N1c1nc(-c2ccc3c(c2)CCCC3)cs1 (configuration not stated)
inactive: [1] 32.1% | [2] 2.85% | [3] 21.1% | [4] 9.3% | [5] 1%

Clc1ccc2c(NCCCCN=Cc3ccccc3)ccnc2c1
inactive: [1] -9.55% | [2] -27.2% | [3] -14% | [4] -10.4% | [5] 15.3%

Cc1cc(OCCN(C)C)cc(C)c1Cl
inactive: [1] -2% | [2] -0.75% | [3] 25.1% | [4] 37.6% | [5] -16.9%

Cc1cc(Br)c(O)c(-c2cscn2)c1
inactive: [1] -17.6% | [2] -34.8% | [3] 11.8% | [4] 28.9% | [5] 16.8%

Cc1c(Cc2c(C)n(C)n(-c3ccccc3)c2=O)c(=O)n(-c2ccccc2)n1C
inactive: [1] 9.55% | [2] -1.7% | [3] -0.25% | [4] 13.4% | [5] 9.9%

C=CC(CCCC(C=C)OC(C)=O)OC(C)=O (configuration not stated)
inactive: [1] 2.2% | [2] -4.95% | [3] -0.65% | [4] -18.1% | [5] 5.6%

CC(=O)Nc1ccc2c(c1)Cc1cc(Cl)c(Cl)cc1-2
inactive: [1] 57.5% | [2] -4.05% | [3] 31.7% | [4] -17.1% | [5] -3.7%

COc1cc(O)c2c(c1)Cc1cc(C)cc(O)c1C2=O
inactive: [1] 10.2% | [2] -1% | [3] 6.2% | [4] 22.5% | [5] 16.6%

C=C(C)/C=C/S(=O)c1ccccc1 (configuration not stated)
inactive: [1] -3.3% | [2] -2.85% | [3] 10.3% | [4] -5.35% | [5] -16.4%

CNCc1cccs1
inactive: [1] -26.8% | [2] -9.7% | [3] -27.8% | [4] -40.3% | [5] -17.6%

O=C(/C=C/c1cccc([N+](=O)[O-])c1)Nc1cccnc1
inactive: [1] 7.55% | [2] -1.35% | [3] 38.9% | [4] -11.8% | [5] 29.9%

COc1cc2ccnc(CCCc3nccc4cc(OC)c(OC)cc34)c2cc1OC
inactive: [1] -30.1% | [2] -4.05% | [3] -27.4% | [4] -1.9% | [5] -1.75% | [6] -9.3%

C1C[S][Ge]2([S]CCS1)[S]CCSCC[S]2
inactive: [1] -10.4% | [2] -30.5% | [3] -16.6% | [4] -15.5% | [5] -30.6% | [6] -14.8%

CCc1nc(N)nc(N)c1-c1ccc(OC)c(N)c1
inactive: [1] 22.4% | [2] 28.1% | [3] 22.6% | [4] 35.7% | [5] 13.6% | [6] 43.4%

COc1ccccc1C(=O)N/N=C/c1ccc(O)cc1
inactive: [1] 0% | [2] 22.6% | [3] 15.3% | [4] -2.7% | [5] 16.6% | [6] 19.9%

COc1nc(NC2OCC(OC(C)=O)C(OC(C)=O)C2OC(C)=O)c(N=C(C)C(C)=O)c(=O)n1C (configuration not stated)
inactive: [1] 30.4% | [2] 21.6% | [3] 13.4% | [4] 17.7% | [5] -1.35% | [6] 8.4%

CCOC(=O)CC(C)CCO (configuration not stated)
inactive: [1] 5.4% | [2] -5.8% | [3] -11.4% | [4] -0.2% | [5] -0.3% | [6] -8.9%

N#CCCC(=O)O
inactive: [1] 17.6% | [2] 0.45% | [3] 11.7% | [4] 3.45% | [5] 2.5% | [6] 15.8%
